Test results published in PubChem BioAssay AID1159580 (chemical genetic matrix, 2015).
The whole screen tested about 5,500 compounds, of which about 2,000 (36%) were called active. About 18% were inconclusive and are not listed. Rule as the data show it: active = normalized growth mostly below about 0.91 (no sharp cut-off); inconclusive = no clear call, values can overlap the other calls; inactive = mostly above about 0.92. The list shows a part of the results.

Assay: chemical genetic growth profiling, strain panel (AID 1159580);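 also: tested at 20 µM; growth read once vehicle control cultures reached saturation at 30 °C; 1 = growth at the plate median or of vehicle wells; lower values mean less growth of the strain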
Details: growth OD

Measured: normalized growth

CN[C@H](CC(=O)O)C(=O)O
inactive: S. cerevisiae deletion strains, locus YJR066W, strain TOR1, active compounds read low 0.949 | S. cerevisiae deletion strains, locus YJR075W, strain HOC1, active compounds read low 0.988 | S. cerevisiae deletion strains, locus YKL009W, strain mrt4, active compounds read low 0.938 | S. cerevisiae deletion strains, locus YKL068W, active compounds read low 1.01 | S. cerevisiae deletion strains, locus YKL085W, strain MDH1 (second series), active compounds read low 1.01 | S. cerevisiae deletion strains, locus YKL085W, strain MDH1, active compounds read low 1.01 | S. cerevisiae deletion strains, locus YKL160W, strain elf1, active compounds read low 1.02 | S. cerevisiae deletion strains, locus YKL190W, strain CNB1, active compounds read low 0.999 | S. cerevisiae deletion strains, locus YKR001C, strain vps1, active compounds read low 0.989 | S. cerevisiae deletion strains, locus YKR026C, strain gcn3, active compounds read low 1.02 | S. cerevisiae deletion strains, locus YKR091W, strain srl3, active compounds read low 1.02 | S. cerevisiae deletion strains, locus YLL001W, strain dnm1, active compounds read low 1.03 | S. cerevisiae deletion strains, locus YLL026W, active compounds read low 1.03 | S. cerevisiae deletion strains, locus YLL041C, strain sdh2, active compounds read low 1.01 | S. cerevisiae deletion strains, locus YLR027C, strain aat2, active compounds read low 1.03 | S. cerevisiae deletion strains, locus YLR039C, strain RIC1, active compounds read low 0.962 | S. cerevisiae deletion strains, locus YLR058C, strain SHM2, active compounds read low 0.989 | S. cerevisiae deletion strains, locus YLR102C, strain apc9, active compounds read low 0.989 | S. cerevisiae deletion strains, locus YLR113W, strain HOG1, active compounds read low 1.07 | S. cerevisiae deletion strains, locus YLR221C, strain rsa3, active compounds read low 1 | S. cerevisiae deletion strains, locus YLR258W, strain gsy2, active compounds read low 1.02 | S. cerevisiae deletion strains, locus YLR262C, strain YPT6 (second series), active compounds read low 1.01 | S. cerevisiae deletion strains, locus YLR262C, strain YPT6, active compounds read low 0.936 | S. cerevisiae deletion strains, locus YLR268W, strain sec22, active compounds read low 0.991 | S. cerevisiae deletion strains, locus YLR320W, strain mms22, active compounds read low 0.992 | S. cerevisiae deletion strains, locus YLR330W, strain CHS5, active compounds read low 0.991 | S. cerevisiae deletion strains, locus YLR342W, strain FKS1 (second series), active compounds read low 0.983 | S. cerevisiae deletion strains, locus YLR342W, strain FKS1, active compounds read low 1.02 | S. cerevisiae deletion strains, locus YLR357W, strain rsc2, active compounds read low 0.995 | S. cerevisiae deletion strains, locus YLR370C, strain arc18, active compounds read low 1.02 | S. cerevisiae deletion strains, locus YLR371W, strain rom2, active compounds read low 0.997 | S. cerevisiae deletion strains, locus YLR384C, strain iki3, active compounds read low 1.03 | S. cerevisiae deletion strains, locus YLR418C, strain cdc73, active compounds read low 0.947 | S. cerevisiae deletion strains, locus YML016C, strain PPZ1, active compounds read low 0.989 | S. cerevisiae deletion strains, locus YML032C, strain rad52, active compounds read low 0.964 | S. cerevisiae deletion strains, locus YML120C, strain ndi1, active compounds read low 1.03 | S. cerevisiae deletion strains, locus YML124C, strain tub3, active compounds read low 0.99 | S. cerevisiae deletion strains, locus YMR058W, strain fet3, active compounds read low 1.01 | S. cerevisiae deletion strains, locus YMR078C, strain ctf18, active compounds read low 0.98 | S. cerevisiae deletion strains, locus YMR125W, strain sto1, active compounds read low 1.08 | S. cerevisiae deletion strains, locus YMR129W, active compounds read low 1.01 | S. cerevisiae deletion strains, locus YMR205C, strain PFK2, active compounds read low 1.03 | S. cerevisiae deletion strains, locus YMR223W, strain ubp8, active compounds read low 0.937 | S. cerevisiae deletion strains, locus YMR231W, strain pep5, active compounds read low 0.998 | S. cerevisiae deletion strains, locus YMR307W, strain GAS1, active compounds read low 0.89 | S. cerevisiae deletion strains, locus YNL067W, strain RPL9B, active compounds read low 1.02 | S. cerevisiae deletion strains, locus YNL071W, strain lat1, active compounds read low 1.02 | S. cerevisiae deletion strains, locus YNL153C, strain GIM3, active compounds read low 1.03 | S. cerevisiae deletion strains, locus YNL183C, strain NPR1, active compounds read low 0.992 | S. cerevisiae deletion strains, locus YNL209W, strain ssb2, active compounds read low 1.01 | S. cerevisiae deletion strains, locus YNL233W, strain BNI4, active compounds read low 1.01 | S. cerevisiae deletion strains, locus YNL248C, strain rpa49, active compounds read low 0.98 | S. cerevisiae deletion strains, locus YNL250W, strain rad50, active compounds read low 0.941 | S. cerevisiae deletion strains, locus YNL271C, strain bni1, active compounds read low 0.977 | S. cerevisiae deletion strains, locus YNL298W, strain CLA4, active compounds read low 0.972 | S. cerevisiae deletion strains, locus YNL307C, strain MCK1, active compounds read low 0.976 | S. cerevisiae deletion strains, locus YNL322C, strain KRE1 (second series), active compounds read low 1.03 | S. cerevisiae deletion strains, locus YNR049C, strain mso1, active compounds read low 1.02 | S. cerevisiae deletion strains, locus YNR052C, strain pop2, active compounds read low 0.978 | S. cerevisiae deletion strains, locus YOL006C, strain TOP1, active compounds read low 1.06 | S. cerevisiae deletion strains, locus YOL012C, strain htz1 0.629 | S. cerevisiae deletion strains, locus YOL147C, strain pex11, active compounds read low 0.984 | S. cerevisiae deletion strains, locus YOR001W, strain rrp6, active compounds read low 1.02 | S. cerevisiae deletion strains, locus YOR061W, strain CKA2, active compounds read low 0.994 | S. cerevisiae deletion strains, locus YOR069W, strain VPS5, active compounds read low 0.991 | S. cerevisiae deletion strains, locus YOR070C, strain gyp1, active compounds read low 1.01 | S. cerevisiae deletion strains, locus YOR080W, strain dia2, active compounds read low 1.03 | S. cerevisiae deletion strains, locus YOR083W, strain WHI5, active compounds read low 1.02 | S. cerevisiae deletion strains, locus YOR106W, strain vam3, active compounds read low 1.01 | S. cerevisiae deletion strains, locus YOR136W, strain idh2, active compounds read low 0.991 | S. cerevisiae deletion strains, locus YOR144C, strain elg1, active compounds read low 0.99 | S. cerevisiae deletion strains, locus YOR184W, strain ser1, active compounds read low 0.936 | S. cerevisiae deletion strains, locus YOR231W, strain MKK1, active compounds read low 1.1 | S. cerevisiae deletion strains, locus YOR265W, strain rbl2, active compounds read low 1.03 | S. cerevisiae deletion strains, locus YOR270C, strain vph1, active compounds read low 1 | S. cerevisiae deletion strains, locus YOR290C, strain snf2, active compounds read low 1.01 | S. cerevisiae deletion strains, locus YOR316C, strain cot1, active compounds read low 0.991 | S. cerevisiae deletion strains, locus YPL051W, strain arl3, active compounds read low 1.02 | S. cerevisiae deletion strains, locus YPL078C, strain atp4, active compounds read low 0.989 | S. cerevisiae deletion strains, locus YPL106C, strain sse1, active compounds read low 1.04 | S. cerevisiae deletion strains, locus YPL240C, strain hsp82, active compounds read low 1.04 | S. cerevisiae deletion strains, locus YPL256C, strain CLN2, active compounds read low 1.06 | S. cerevisiae deletion strains, locus YPR119W, strain clb2, active compounds read low 0.987 | S. cerevisiae deletion strains, locus YPR141C, strain kar3, active compounds read low 0.985 | S. cerevisiae deletion strains, locus YPR163C, strain tif3, active compounds read low 0.995 | S. cerevisiae deletion strains, locus YPR167C, strain met16, active compounds read low 0.981 | S. cerevisiae deletion strains, strain wtn01, active compounds read low 0.963 | S. cerevisiae strains, strain wild type, active compounds read low 0.995
